Compounds with a hit are over-represented: about 3.7% of the library has one in this group of screens.
CHT allo act: human CHT allosteric activation; Q9GZV3; CHT-expressing cells, membrane potential dye, choline EC20; active compounds read high; LV-AA mutant CHT in HEK293 cells; B-score at 10 µM; hit rate 0.49% among 310,000;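 active means initial fluorescence not abnormally high and integrated response B-score, plate-corrected, over 3 SD above library mean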
GPR7 antag: human neuropeptides B/W receptor 1 antagonism; inhibition, % at 4.4 µM; GPR7-expressing cells, fluorescence antagonist assay; hit rate 1.1% among 290,000; in the data active means inhibition above about 16%, passing the limit was not always enough;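 further: cells stimulated with the agonist NPW; 0% = agonist with vehicle and 100% = vehicle without agonist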
Target sequence (P48145 whole entry, looked up): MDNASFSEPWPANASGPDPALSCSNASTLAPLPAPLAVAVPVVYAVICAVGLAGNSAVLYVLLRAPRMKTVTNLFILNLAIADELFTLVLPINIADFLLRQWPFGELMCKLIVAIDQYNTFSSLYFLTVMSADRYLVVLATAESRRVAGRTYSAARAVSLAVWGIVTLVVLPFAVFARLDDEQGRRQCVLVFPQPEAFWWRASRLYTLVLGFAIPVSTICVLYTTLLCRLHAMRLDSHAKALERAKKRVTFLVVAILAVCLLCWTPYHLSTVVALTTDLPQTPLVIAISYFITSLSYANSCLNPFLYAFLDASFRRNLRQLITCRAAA
TMEM16A inh: mouse TMEM16A channel inhibition, primary screen. AID 588511. HEK293 TMEM16A/YFP iodide influx fluorescence, ionomycin. hit rate 1.2% among 310,000. normalized B-score (activity score, 25-100; higher = stronger inhibition) at 10 µM. Q8BHY3;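 active means ratio plate-corrected score three or more library SD toward inhibition, starting fluorescence score within five deviations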;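 further: score derived from kinetic fluorescence span divided by baseline fluorescence per well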
TMEM16A act: activates or potentiates the mouse TMEM16A chloride channel; hit rate 0.3% among 340,000; HEK293 TMEM16A/YFP-H148Q/I152L, iodide quench fluorescence; active compounds read low; B-score at 10 µM;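 active means fluorescence-ratio B-score plate-corrected deviation score at least 3 library SD below zero, with starting fluorescence score within 5 deviations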;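 further: channel opened by trigger with iodide after compound preincubation; score built on the fluorescence ratio of max minus min over baseline; more negative score means more quench and so TMEM16A activation or potentiation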
Kir21 block: Kir2.1 (mouse) channel inhibition; HEK293-Kir2.1, FluxOR thallium flux fluorescence; active compounds read low; B-score at 10 µM; hit rate 0.85% among 310,000; P35561; AID 1672;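 active means fluorescence ratio B-score at or below minus 3 SD of library scores, with starting-brightness B-score within 2 SD, cut at about -4.2 in these data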;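 further: channel flux triggered by added potassium and thallium sulfate stimulus; B-score of peak minus minimum fluorescence over baseline after thallium stimulus; more negative B-score means stronger Kir2.1 block with less thallium influx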
CHT block: human CHT choline transport inhibition | AID 488975 | hit rate 0.86% among 310,000 | B-score at 10 µM | CHT-expressing cells, membrane potential dye, choline response; active compounds read low | Q9GZV3;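 active means B-score over 3 SD under the library average, and starting fluorescence ratio not unusually high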;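 further: choline stimulus applied at its EC90 after an EC20 pre-addition; B-score computed on integrated fluorescence ratio after choline addition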
Active calls of the source: *; i = inactive; nt = no result given.

SMILES	CHT allo act	GPR7 antag	TMEM16A inh	TMEM16A act	Kir21 block	CHT block
COCCCNCCOc1ccc(C(C)(C)c2ccccc2)cc1	i	8.5	i	i	-13.1*	i
O=C(NCCc1nnc2ccc(NCCCN3CCOCC3)nn12)c1ccccc1	i	-17.0	i	i	0.06	i
COc1cc2c(cc1OC)C(/C(C#N)=N\O)=NC(C)(C)C2	i	-14.6	i	i	-1.85	i
CSc1nc(SCC(N)=O)c2c3c(sc2n1)CN(C)CC3	6.26*	-12.7	i	i	-0.43	i
Cc1ccc(C2c3c(-c4ccccc4O)n[nH]c3C(=O)N2Cc2ccncc2)cc1 (stereo not drawn)	i	19.8*	i	i	-0.81	i
COC(=O)c1ccc(CN(c2ccc(C(=O)O)c(O)c2)S(=O)(=O)c2ccc(Cl)c([N+](=O)[O-])c2)cc1	i	19.1	100*	i	-0.86	i
COc1cc(/C=N/N=C(N)N)ccc1OCc1ccccc1Cl	i	-9.4	100*	i	-15.6*	i
CC1CN(C(=O)/C(C#N)=C2\N=C(NC(=O)c3ccc(F)cc3)c3ccccc32)CC(C)O1 (stereo not drawn)	i	1.0	i	i	-0.06	i
Cc1cc2nc(N=C(N)N)nc(C)c2cc1C	nt	19.0*	nt	i	nt	nt
O=C1CCCN1CCCN=c1c([N+](=O)[O-])nn(-c2ccc(Cl)cc2)n1O	nt	0.2	nt	-41.6*	1.31	nt
COc1ccccc1C1CC(c2cccc(NS(C)(=O)=O)c2)=NN1S(=O)(=O)c1ccccc1 (stereo not drawn)	i	-15.4	i	-5*	-1.2	i
O=C(c1ccc(OC2CCN(C/C=C/c3ccc(F)cc3)CC2)cc1)N1CCCC1	i	-8.9	i	i	0.07	i
Cc1cccc(C(=O)OCC(=O)NC2CC2)c1O	nt	nt	nt	i	nt	nt
O=C(NC1CCN(Cc2ccccc2)CC1)c1ccccc1OCc1ccccc1Cl	i	12.8	i	i	-6.68*	i
CC(C)(C)OC(=O)N[C@H](/C=C/c1ccccc1)C(=O)OC(C)(C)C	nt	nt	nt	i	nt	nt
COc1cc(CNCCCN2CCOCC2)cc(Cl)c1OCC(=O)NC(C)(C)C	i	-8.8	i	i	1.7	i
CC(C)N(C(=O)CSc1ncnc2sc(-c3ccccc3)cc12)C(C)C	i	-5.2	25*	i	2.91	i
O=C(CCl)N1CCN2C(=O)c3ccccc3C12c1ccc(Cl)cc1 (stereo not drawn)	i	-13.3	i	i	-4.57*	i
O=[N+]([O-])c1ccc(Oc2ccc(S(=O)(=O)N3CCCCC3)cc2)cc1	i	-11.3	25*	i	-0.5	i
CC(C)(CO)NCc1cccc(OCc2ccc(Cl)cc2)c1	i	7.4	i	i	-0.93	i
Cn1cnc2c(cnn2C)c1=N	nt	nt	nt	i	nt	nt
Oc1ccccc1Nc1nc(NCc2ccco2)c2ccccc2n1	i	-7.4	i	i	-0.14	i
CCOc1cc(CN2CCc3c([nH]c4ccccc34)C2)ccc1OC	i	-14.9	i	i	-0.62	i
CC1CCN(S(=O)(=O)c2cccc(C(N)=O)c2)CC1	i	-5.3	i	i	0.14	i
O=C(NCCc1ccccc1)C(=O)Nc1ccc([N+](=O)[O-])cc1	i	-4.0	i	i	0.04	i
SMILES	CHT allo act	GPR7 antag	TMEM16A inh	TMEM16A act	Kir21 block	CHT block
CCCCC[C@H]1CN(Cc2ccc(OC)cc2)C(=O)[C@@H]1CC(=O)NCc1ccccc1	i	1.3	i	i	-0.3	i
CN(C)c1nc(N)ncc1-c1ccc(Oc2ccccc2)cc1	i	0.6	i	i	0.33	i
C=CCCC1(C)C(=O)N(c2ccccc2)c2ccccc21 (stereo not drawn)	i	-6.5	i	i	-6*	i
Cc1ccc(COC(=O)c2cc([N+](=O)[O-])ccc2N2CCOCC2)cc1	6.42*	24.7	i	i	-1.08	i
C=CCn1ccc(=O)nc1SC	nt	nt	nt	i	nt	nt
O=C(Nc1ccc(F)cc1)NC1CCN(Cc2ccccc2)CC1	i	-12.8	i	i	-5.15*	i
CC(=O)c1c(C)[nH]c(C(=O)Nc2c(C)n(C)n(-c3ccccc3)c2=O)c1C	i	-5.5	100*	i	0.29	i
COc1ccc(NC(=O)/C(Cl)=C(/Cl)S(=O)(=O)Cc2ccc(C)cc2)cn1	nt	24.1*	nt	i	-3.29	nt
Cc1cccc(CN2C(=O)/C(=C\c3ccc(C(=O)NCCN4CCOCC4)cc3)Sc3ccccc32)c1	i	2.1	i	i	-0.39	i
Cc1ccc(S(=O)(=O)c2nc(-c3ccccc3)oc2N2CCC(C(N)=O)CC2)cc1	i	0.7	i	i	-1.16	i
Cc1ccc(Cn2c(SCC(N)=O)nc3c2c(=O)n(C)c(=O)n3C)cc1	i	-9.2	i	i	1.14	i
COc1ccc2c(C)cc(=O)oc2c1	nt	nt	nt	i	nt	nt
CCCCNC(=S)N(Cc1c(C)noc1C)c1ccccc1	i	-1.3	i	i	-5.43*	i
CCC(O)CNc1nc(SC)nc2sc3c(c12)CCN(C)C3 (stereo not drawn)	7.08*	-7.1	i	i	-0.31	i
O=C(O)c1ccc(NC(=O)c2ccccc2NC(=O)c2cccc(F)c2)cc1	i	-10.9	i	i	0.66	i
CCOc1ccccc1NC(=O)CSc1nccn1-c1ccccc1	i	5.4	i	i	-7.01*	i
CC(=O)N1c2ccccc2C(C)CC12CCCCC2 (stereo not drawn)	i	0.4	i	i	-4.72*	i
Cc1nc(CN2CCN(Cc3nc(C(c4ccccc4)c4ccccc4)no3)CC2)cs1	i	-8.5	i	i	-0.16	i
CCc1cc2ccccc2nc1SCC(=O)N1CCN(C(=O)c2ccco2)CC1	nt	-8.5	nt	i	-4.36*	nt
CCn1c(CNc2ccccc2Cl)nnc1SCC(=O)OC1CCCCC1	i	-0.3	i	i	-4.49*	i
CC(C)(C)c1ccccc1OCCCCCn1ccnc1	i	-0.7	i	i	-7.37*	i
COCCCNCCCCOc1ccccc1-c1ccccc1	i	0.1	i	i	-4.55*	i
Cn1c(=O)c2c(nc(CN3CCOCC3)n2CCCc2ccccc2)n(C)c1=O	i	0.9	i	i	1.61	i
